Test results published in publication PMC4336329 (PLoS ONE, 2015).
Hit rate of the full screen: of about 310,000 compounds, about 14,000 (4.5%) showed an effect of 50% or more. The effect is printed as a negative number. This is one part of a sample in which strong results are shown more often than they occur.

Molecular target: human ether-à-go-go-related gene (hERG) potassium channel (human, UniProt Q12809)
Assay: primary screen, population patch clamp on CHO cells stably expressing hERG; higher = less effect of the substance
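Note: peak tail current of the secondary pulse compared with the same well before compound.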

Chain of human ether-à-go-go-related gene (hERG) potassium channel (Q12809 whole entry, looked up): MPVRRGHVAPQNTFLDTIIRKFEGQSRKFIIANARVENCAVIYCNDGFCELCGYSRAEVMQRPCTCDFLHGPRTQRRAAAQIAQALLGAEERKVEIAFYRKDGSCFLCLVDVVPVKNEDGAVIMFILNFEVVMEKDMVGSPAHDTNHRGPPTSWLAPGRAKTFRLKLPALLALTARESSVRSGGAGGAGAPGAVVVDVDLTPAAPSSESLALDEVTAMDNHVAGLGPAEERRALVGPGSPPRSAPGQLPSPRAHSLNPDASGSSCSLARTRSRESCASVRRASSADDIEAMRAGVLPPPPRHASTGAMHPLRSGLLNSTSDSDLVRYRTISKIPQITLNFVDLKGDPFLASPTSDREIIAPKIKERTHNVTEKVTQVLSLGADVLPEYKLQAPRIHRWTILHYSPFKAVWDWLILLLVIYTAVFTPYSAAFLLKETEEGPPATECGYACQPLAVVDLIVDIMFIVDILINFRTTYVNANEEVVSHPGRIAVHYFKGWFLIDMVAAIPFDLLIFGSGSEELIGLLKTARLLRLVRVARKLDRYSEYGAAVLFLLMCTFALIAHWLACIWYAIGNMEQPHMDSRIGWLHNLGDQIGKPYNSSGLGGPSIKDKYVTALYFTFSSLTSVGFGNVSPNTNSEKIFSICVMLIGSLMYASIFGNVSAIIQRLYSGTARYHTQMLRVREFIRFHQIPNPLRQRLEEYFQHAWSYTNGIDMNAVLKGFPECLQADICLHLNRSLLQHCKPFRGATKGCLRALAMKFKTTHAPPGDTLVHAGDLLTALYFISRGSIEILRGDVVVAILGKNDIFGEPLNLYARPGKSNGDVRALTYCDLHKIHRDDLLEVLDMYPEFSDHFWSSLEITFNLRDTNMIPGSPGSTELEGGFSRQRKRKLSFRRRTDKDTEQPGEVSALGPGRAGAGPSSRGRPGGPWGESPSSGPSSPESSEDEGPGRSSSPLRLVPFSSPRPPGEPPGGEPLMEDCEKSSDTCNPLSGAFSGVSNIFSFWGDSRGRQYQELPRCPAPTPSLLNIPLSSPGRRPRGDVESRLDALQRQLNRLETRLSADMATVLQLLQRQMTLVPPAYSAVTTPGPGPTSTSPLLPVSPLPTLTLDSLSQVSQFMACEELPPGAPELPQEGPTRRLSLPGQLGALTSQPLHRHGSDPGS

Row | Compound | hERG current change (%, negative = inhibition) at 10uM [%]
1 | COc1ccc(-n2c(O)c(/C=N/n3cnnc3)c3ccccc3c2=O)cc1 | -1.22
2 | O=C1N=C(N2CCN(c3ccccc3)CC2)S/C1=C/c1ccco1 | -53.8
3 | c1cnc(N2CCN(c3nc4ccccc4n4cnnc34)CC2)nc1 | -27.6
4 | CCNc1nc(-c2ccc(OC(F)F)cc2)c(C)s1 | 15.1
5 | Cc1ccc(-n2cc(CN3CCN(c4ccccn4)CC3)c(-c3ccc(F)cc3)n2)cc1 | 11.2
6 | CCOC(=O)NCN1C(=O)C2C3C=CC(C3)C2C1=O (stereo not drawn) | -11.9
7 | Cc1ccc2c(c1)nnn2C1CCN(CC(=O)NCCc2ccccc2)CC1 | -50.4
8 | CC(=O)Nc1c(C)nn(C(C)=O)c1C | 16.4
9 | CSCCCN1CCCC(CO)(Cc2ccccc2F)C1 (stereo not drawn) | -38.3
10 | O=c1[nH]ncn1-c1cccc(C(F)(F)F)c1 | 10.8
11 | CN(C)CCCN(C(=O)c1ccco1)c1nc2ccc(Br)cc2s1.Cl | -71.8
12 | CCNc1nc2c(c(=O)n(C)c(=O)n2C)n1Cc1ccc(Cl)cc1 | -7.07
13 | COc1ccc(C(=O)/C=C/Nc2cc(C)on2)cc1 | 3.9
14 | O=C(CN1CCN(Cc2ccccc2)CC1)N/N=C/C=C/c1ccco1 | -47.2
15 | Cc1cc(NC(=O)Cn2nnc3sc4c(c3c2=O)CCCC4)no1 | 9.97
16 | Cc1ccc(CN2CCN(Cc3cccn3-c3ccc(Cl)cn3)CC2CCO)o1 (stereo not drawn) | -23.3
17 | COc1ccc(N(CC(=O)NC(C)C)S(=O)(=O)c2ccc(NC(C)=O)cc2)cc1 | 2.29
18 | CCc1noc(C)c1C(=O)OCC(=O)NCc1ccccc1 | 2.29
19 | CCOC(=O)C1CCN(CCC(=O)Nc2ccc(C)c(C)c2)CC1 | -54.2
20 | C=CCc1c(C)nc(C)nc1N/N=C/c1ccccc1 | -19.2
21 | CCOC(=O)c1c(-c2ccc(C)o2)csc1N | 20.5
22 | COc1ccccc1N1CCN(CC(O)COc2ccc3c(C)cc(=O)oc3c2)CC1 (stereo not drawn) | -24.7

Row | Compound | hERG current change (%, negative = inhibition) at 10uM [%]
23 | COc1ccc(NC(=O)NCc2ccncc2)cc1 | 13.8
24 | CCC(Sc1nc2ccccc2c(=O)n1CC1CCCO1)C(=O)NCc1cccnc1 (stereo not drawn) | -23.5
25 | Nc1c2c(nc3ccc(Br)cc13)N(c1ccccc1)CC2.O=C(O)C(=O)O | -21.3
26 | O=CN1CCN(CC(O)Cn2c3ccccc3c3ccccc32)CC1 (stereo not drawn) | -23.6
27 | Cc1cc(C)c(NC(=O)C2CCCN2CCOC(=O)c2cccc([N+](=O)[O-])c2)c(C)c1.Cl (stereo not drawn) | -63.2
28 | CCCCCC(=O)N1CCN(CCN=CC2=C(O)CC(c3ccc(OC)c(OC)c3)CC2=O)CC1 (stereo not drawn) | -78.8
29 | CC(=O)Cn1nnc(-c2ccc(C(F)(F)F)cc2)n1 | 6.1
30 | O=C(CCN1C(=O)C2C3C=CC(C3)C2C1=O)N1CCN(c2cccc(Cl)c2)CC1 (stereo not drawn) | -38.4
31 | CCCN1CCC(=O)N(CCSc2ccc(NC(C)=O)cc2)CC1 | 6.8
32 | CCOc1ccc(CN2CCN(Cc3cc4ccccc4o3)CC2CCO)cc1 (stereo not drawn) | -80.4
33 | COc1ccc(NC(=O)CCc2nc3ccccc3s2)c(OC)c1 | -0.68
34 | C/C(=N/OC(=O)c1ccc(C)cc1)c1ccc(N2C(=O)C3CCCCC3C2=O)cc1 (stereo not drawn) | 16
35 | COc1ccc(NC(=S)N2CCC(NC(=O)c3cccc(F)c3)CC2)cc1 | -16.7
36 | CCN(CC(=O)NCc1ccc(Cl)cc1)C(=O)c1cccc(S(=O)(=O)Nc2ccc(OC)cc2)c1 | -0.458
37 | C=CCn1c(SCc2cccc(OC)c2)nnc1-c1ccncc1 | -15.5
38 | Cc1ccc(-n2cc(CN3CCN(Cc4nccn4C)CC3)c(-c3ccc(F)cc3)n2)cc1 | -26.8
39 | CC(=O)Nc1ccc([N+](=O)[O-])cn1 | 24.4
40 | COc1ccc(C2=Nn3c(nnc3-c3ccccc3)SC2)cc1OC | 7.08
41 | O=C(c1ccc(N2CCN(C3CC(=O)N(c4ccc(F)cc4)C3=O)CC2)cc1)c1cccnc1 (stereo not drawn) | -50.6
42 | Cc1ccc2c(c1)C(=O)N(CCCCO)C2=O | 20.1
43 | O=C(Nc1cc(C(F)(F)F)cc(C(F)(F)F)c1)c1ccc(Cn2cc(C(F)(F)F)ccc2=O)cc1 | 22
44 | O=S(N1CCc2ccccc21)C12CC3CC(CC(C3)C1)C2 (stereo not drawn) | -6.09

Row | Compound | hERG current change (%, negative = inhibition) at 10uM [%]
45 | CCN1CCCC1CNC(=O)c1cc2ccc(OC)cc2[nH]1 (stereo not drawn) | -12.4
46 | CN(C)/C=C/C(=O)c1ccc2noc(-c3ccccc3)c2c1 | -62.6
47 | CCc1ccc(C(=O)COC(=O)CNC(=O)CNC(=O)Cc2ccccc2)cc1 | 9.36
48 | Cc1cc(C)c(NC(=O)CCCOC(=O)C2=COCCO2)c(C)c1 | 16.1
49 | O=C(CCCCn1c(=O)[nH]c2ccccc2c1=O)N1CCN(c2cccc(C(F)(F)F)c2)CC1 | -56.1
50 | COCCn1c(SCC(=O)Nc2sc(C)c(C)c2C#N)nnc1-c1ccc(OC)cc1 | -52.1
51 | CC(C)c1ccc(S(=O)(=O)N2CCC(C(=O)NCC3(N(C)C)CCCCC3)CC2)cc1 | -54.4
52 | Cc1cc(C)n2nc(C(=O)Nc3ccc4c(c3)OCO4)nc2n1 | -1.25
53 | Cl.O=C(CN1CCC(NC(=O)c2ccccc2Cl)CC1)NCc1ccco1 | -2.98
54 | CC(C)[C@H](NC(=O)c1cccc(S(=O)(=O)N2CCCC2)c1)c1nc2ccccc2[nH]1 | 9.05
55 | COc1nc(-c2ccccc2)c2c(c1C#N)CC(C)(C)OC2 | -11.2
56 | Cc1cccc(NC(=O)c2cnn(-c3ccc(F)cc3)c2C2CCNCC2)c1C.Cl | -9.71
57 | CCN(CC)CCNC(=O)c1ccc(NC(=O)c2ccc(F)cc2)cc1 | -43.6
58 | CN(C)c1ccc(Nc2ncnc3ccc(Br)cc23)cc1 | 20.4
59 | N=c1c2c3c(sc2ncn1CCN1CCOCC1)CCCCC3 | -42.9
60 | Cc1ccc(S(=O)(=O)n2[nH]c(=O)c(CCO)c2C)cc1 | 8.83
61 | Cn1c(=O)[nH]c(=O)c2c1nc(Br)n2CC(O)COc1ccccc1 (stereo not drawn) | -0.394
62 | Fc1ccc(C2CCCN2Cc2nc(Cc3ccccc3)no2)cc1 (stereo not drawn) | -15.2
63 | Cn1nc(-c2ccccc2)cc1NC(=O)c1cccs1 | 5.18
64 | S=C(NCC(c1ccco1)N1CCCC1)Nc1ccccc1 (stereo not drawn) | -28.9
65 | COc1cc(OC)cc(C(=O)NC(=S)Nc2ccc3[nH]c(=O)[nH]c3c2)c1 | -27
66 | COCC(=O)N1CCC(Oc2ccc(C(=O)NCc3cc(C(C)C)no3)cc2)CC1 | -2.22

Row | Compound | hERG current change (%, negative = inhibition) at 10uM [%]
67 | CN1/C(=C/C2CC(=O)NC2=O)C(C)(C)c2ccccc21 (stereo not drawn) | 3.26
68 | O=C(CN1C(=O)c2cccc3cccc1c23)N1CCN(c2ccc(F)cc2)CC1 | 9.69
69 | Cc1ccc(OCC(=O)N2CCN(C(=O)Cc3ccccc3)CC2)cc1 | -38.4
70 | COc1ccccc1NC(=O)c1cc(S(=O)(=O)N2CCC3(CC2)OCCO3)ccc1F | -4.73
71 | O=C(NCCC(=O)N1CCN(c2ncccn2)CC1)c1ccccc1 | 11.6
72 | O=S(=O)(c1ccccc1)C(/C=N\O)/C=C/c1ccccc1 (stereo not drawn) | 4.57
73 | O=C(O)c1ccc(C(=O)O)c(C(=O)c2ccccc2)c1 | 1.72
74 | Cc1cc(=O)c(C(=O)O)nn1-c1cccc(C(F)(F)F)c1 | -74.6
75 | Cc1ccc(NS(=O)(=O)c2ccc(-c3coc(C)n3)cc2)c(C)c1 | 15.6
76 | CC1(C)SC2c3ccccc3C(=O)N2[C@@H]1C(=O)NC1CC1 (stereo partly drawn) | 9.97
77 | Br.CCn1c(=N)n(CC(=O)c2ccc(OC)c(OC)c2)c2ccccc21 | -13.7
78 | Cc1[nH]c(-c2ccc(F)cc2)cc1C(=O)N1CCN(c2cccc(Cl)c2)CC1 | -12
79 | COc1ccc(CN2CCC(c3nc4ccc(Cl)cc4[nH]3)CC2)cc1 | -76.3
80 | COc1cccc(-c2nn(-c3ccccc3)cc2CN(C)Cc2c(C)nc3ccccn23)c1 | -59.9
81 | CC(=O)Nc1ccc(NC(=O)C2CCCN(S(=O)(=O)c3ccc(-n4cnnn4)cc3)C2)cc1 (stereo not drawn) | 0.72
82 | Cn1cc(C(c2ccccc2OCC(=O)O)c2cn(C)c3ccccc23)c2ccccc21 | 3.58
83 | CN(C)CCCN(C(=O)C1COc2ccccc2O1)c1nc2ccc(F)cc2s1.Cl (stereo not drawn) | -75.4
84 | CCn1c(SCC(=O)N2CCN(c3cccc(Cl)c3)CC2)nc2ccccc2c1=O | -39.1
85 | CN(CC1CCCN(CCc2ccc(F)cc2)C1)C(=O)CCC(F)(F)F (stereo not drawn) | -63
86 | COC(=O)CCC(=O)OC1(C)C(=O)C=C2C=C(C3CC3)N(CCCCO)C=C2C1=O (stereo not drawn) | 4.26
87 | Clc1ccc(Oc2ncnc3oc(-c4ccccc4)cc23)cc1 | 4.39
